Reference: PubChem BioAssay (Tox21)
Values joined by “and” are separate entries in the source; they are usually repeats but may differ in a detail not shown here. Equal values may be shown once. Values without a mark were called inactive. A call without a number means that no potency is given here. Active and inactive are the calls of the source. Calls come from the whole dose curve; as a rule, active = well fitted curve in the direction sought with a large enough effect in the repeat runs; inconclusive = weak or mixed curves; inactive = flat fitted curve, though single readings scatter.

Experiment: qHTS assay to test for compound auto fluorescence at 590 nm (red) in HEK293 cells (AID 720679)
Conditions: red autofluorescence 540/590 nm; series mostly up to 91.3 µM
Procedure, shortened: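 Red-channel autofluorescence (Ex/Em 540/590 nm; Rose Bengal sodium reference) was measured after overnight 37C, 5% CO2 exposure of attached HEK293 cells, 2,000 per well in medium with 10% dialyzed FBS.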

Structure (SMILES) | Potency | fluorescence, % of fluorescent control
c1cc(-c2ccncc2)ccn1 | inactive | 
C#C[C@]1(O)CC[C@H]2[C@@H]3CCc4cc(OC)ccc4[C@H]3CC[C@@]21C | inactive | 
c1ccc2c(c1)c1cccc3ccc4cccc2c4c31 | inactive | 
O=C(OCc1ccccc1)c1ccccc1O | inactive | 
Cc1cccc([N+](=O)[O-])c1C | inactive | 
Nc1ncn([C@@H]2O[C@H](CO)[C@@H](O)[C@H]2O)c(=O)n1 | inactive | 
CC(=O)C1(C)CC2=C(CCCC2(C)C)CC1C (stereo unspecified) | inactive | 
Cc1[nH]c(=O)c(C#N)cc1-c1ccncc1 | inactive | 
CC(C)=CCC/C(C)=C\CO | inactive | 
COC(=O)CCC(=O)OC | inactive | 
CCC(C)CO (stereo unspecified) | inactive | 
Cc1cccc(C(=O)O)c1 | inactive | 
O=C1c2cccc(O)c2C(=O)c2c(O)cccc21 | inactive | 
CNCCCC12CCC(c3ccccc31)c1ccccc12 | inactive | 
C[Si](C)(C)O[Si](C)(C)C | inactive | 
C#C[C@]1(O)CC[C@H]2[C@@H]3CCC4=Cc5oncc5C[C@]4(C)[C@H]3CC[C@@]21C | inactive | 
OC(CCl)CCl | inactive | 
CC(C)CC(C)(O)C#CC(C)(O)CC(C)C (stereo unspecified) | inactive | 
C=CC(C)(CCC=C(C)C)OC(C)=O (stereo unspecified) | inactive | 
CC(C)OC=O | inactive | 
O=C=Nc1ccc(Cc2ccc(N=C=O)cc2)cc1 | inactive | 
OCCO | inactive | 
CC1=CCC(C(C)(C)O)CC1 (stereo unspecified) | inactive | 
Brc1cc(Oc2cc(Br)c(Br)c(Br)c2Br)c(Br)c(Br)c1Br | inactive | 
CN(C)c1nc(N(C)C)nc(N(C)C)n1 |  | 0.0163% [at 18.6 µM] and 0.505% [at 3.72 µM]
CCCCCCCCCCCO | inactive | 
